Experimental data reported in PubChem BioAssay AID1159580 (chemical genetic matrix, 2015).
Where “and” joins values, the source holds several entries; their conditions need not be identical. Identical values can stand only once. About 2,000 (36%) of roughly 5,500 compounds were called active. Roughly 18% stayed inconclusive and do not appear here. Cut-off read from the data, not from the text of the source: active = normalized growth mostly below about 0.91 (no sharp cut-off); inconclusive = no clear call, values can overlap the other calls; inactive = mostly above about 0.92. The list shows a part of the results.

Assay: chemical genetic growth profiling, strain panel (AID 1159580);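 note: tested at 20 µM; growth read once vehicle control cultures reached saturation at 30 °C; 1 = growth at the plate median or of vehicle wells; lower values mean less growth of the strain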
Details: S. cerevisiae deletion strains, growth OD

Measured: normalized growth

C/C=C1\[C@H]2C=C(C)C[C@]1(N)c1ccc(=O)[nH]c1C2
inactive: locus YAL013W, strain DEP1, stronger effect = lower value 1.01 | locus YAL021C, strain ccr4, stronger effect = lower value 1 | locus YAL026C, strain drs2, stronger effect = lower value 1.03 | locus YAL030W, strain snc1, stronger effect = lower value 1.02 | locus YBL061C, strain skt5, stronger effect = lower value 1.01 | locus YBR009C, strain hhf1, stronger effect = lower value 1.03 | locus YBR021W, strain FUR4, stronger effect = lower value 1.01 | locus YBR023C, strain chs3, stronger effect = lower value 1.02 | locus YBR171W, strain sec66, stronger effect = lower value 1.03 | locus YBR229C, strain ROT2, stronger effect = lower value 1.01 | locus YBR231C, strain swc5, stronger effect = lower value 1.02 | locus YBR279W, strain paf1, stronger effect = lower value 1.02 | locus YCL011C, strain gbp2, stronger effect = lower value 1.02 | locus YCL016C, strain dcc1, stronger effect = lower value 1.01 | locus YCL029C, strain bik1, stronger effect = lower value 1.02 | locus YCL061C, strain MRC1, stronger effect = lower value 1.02 | locus YCL069W, strain vba3, stronger effect = lower value 1.02 | locus YCR088W, strain abp1, stronger effect = lower value 1.02 | locus YDL005C, strain med2, stronger effect = lower value 1.04 | locus YDL035C, strain GPR1, stronger effect = lower value 1.01 | locus YDL040C, strain nat1, stronger effect = lower value 1.01 | locus YDL074C, strain BRE1, stronger effect = lower value 1.01 | locus YDL101C, strain DUN1, stronger effect = lower value 1.01 | locus YDL134C, strain PPH21, stronger effect = lower value 1.01 | locus YDL185W, strain tfp1, stronger effect = lower value 1.02 | locus YDL192W, strain arf1, stronger effect = lower value 1.02 | locus YDR001C, strain nth1, stronger effect = lower value 1.01 | locus YDR069C, strain doa4, stronger effect = lower value 1.03 | locus YDR101C, strain arx1, stronger effect = lower value 1 | locus YDR137W, strain rgp1, stronger effect = lower value 1.01 | locus YDR150W, strain NUM1, stronger effect = lower value 1.02 | locus YDR159W, strain sac3, stronger effect = lower value 1.03 | locus YDR162C, strain NBP2, stronger effect = lower value 1.02 | locus YDR195W, strain ref2 0.989 | locus YDR297W, strain sur2, stronger effect = lower value 1.01 | locus YDR318W, strain mcm21, stronger effect = lower value 1.02 | locus YDR334W, strain swr1, stronger effect = lower value 1.03 | locus YDR335W, strain msn5, stronger effect = lower value 1.02 | locus YDR388W, stronger effect = lower value 1.01 | locus YDR392W, strain spt3, stronger effect = lower value 0.966 | locus YDR502C, strain sam2, stronger effect = lower value 1.01 | locus YEL003W, strain gim4, stronger effect = lower value 1.03 | locus YEL037C, strain rad23, stronger effect = lower value 1.02 | locus YEL061C, strain CIN8 (second series), stronger effect = lower value 1.03 | locus YEL061C, strain CIN8, stronger effect = lower value 1.01 | locus YER015W, strain faa2, stronger effect = lower value 1.02 | locus YER016W, strain bim1, stronger effect = lower value 1.03 | locus YER110C, stronger effect = lower value 1.01 | locus YER111C, strain swi4, stronger effect = lower value 1.03 | locus YER155C, strain BEM2 (second series), stronger effect = lower value 1.04 | locus YER155C, strain BEM2, stronger effect = lower value 1 | locus YER167W, strain BCK2, stronger effect = lower value 1.02 | locus YFR010W, strain ubp6, stronger effect = lower value 1.03 | locus YGL078C, strain dbp3, stronger effect = lower value 1.01 | locus YGL086W, strain mad1, stronger effect = lower value 1.01 | locus YGL167C, strain pmr1, stronger effect = lower value 1.02 | locus YGL173C, strain kem1, stronger effect = lower value 1.04 | locus YGL227W, strain vid30, stronger effect = lower value 1.03 | locus YGL240W, strain doc1, stronger effect = lower value 1.04 | locus YGL248W, strain PDE1, stronger effect = lower value 1.01 | locus YGL253W, strain hxk2, stronger effect = lower value 1.02 | locus YGR078C, strain PAC10, stronger effect = lower value 1.01 | locus YGR135W, strain pre9, stronger effect = lower value 1 | locus YGR229C, strain SMI1, stronger effect = lower value 1.01 | locus YGR252W, strain gcn5, stronger effect = lower value 1.01 | locus YHR013C, strain ard1, stronger effect = lower value 1.02 | locus YHR027C, strain rpn1, stronger effect = lower value 1.03 | locus YHR030C, strain SLT2, stronger effect = lower value 1 and 1.02 | locus YHR079C, strain IRE1 (second series), stronger effect = lower value 1.01 | locus YHR079C, strain IRE1, stronger effect = lower value 1.01 | locus YHR094C, strain hxt1, stronger effect = lower value 1.01 | locus YHR129C, strain ARP1, stronger effect = lower value 1 | locus YHR142W, strain chs7, stronger effect = lower value 0.992 | locus YHR200W, strain rpn10, stronger effect = lower value 1.02 | locus YIL066C, strain RNR3, stronger effect = lower value 1.02 | locus YIL073C, strain SPO22, stronger effect = lower value 1.08 | locus YIL125W, strain kgd1, stronger effect = lower value 1.02 | locus YIR030C, strain dcg1, stronger effect = lower value 1.01 | locus YJL092W, strain hpr5, stronger effect = lower value 1.03 | locus YJL095W, strain BCK1 (second series), stronger effect = lower value 1.01 | locus YJL095W, strain BCK1, stronger effect = lower value 0.989 and 0.995 | locus YJL115W, strain asf1, stronger effect = lower value 1.02 | locus YJL129C, strain trk1, stronger effect = lower value 1.02 | locus YJL134W, strain LCB3, stronger effect = lower value 1.01 | locus YJL154C, strain vps35, stronger effect = lower value 1.02 | locus YJL164C, strain tpk1, stronger effect = lower value 1.01 | locus YJL166W, strain qcr8, stronger effect = lower value 1.02 | locus YJL168C, strain set2, stronger effect = lower value 1.01 | locus YJL187C, strain SWE1 (second series), stronger effect = lower value 1 | locus YJL187C, strain SWE1, stronger effect = lower value 1.02 | locus YJR043C, strain POL32, stronger effect = lower value 1.01 | locus YJR066W, strain TOR1, stronger effect = lower value 0.96
